Inconclusive results are not listed. Where a call stands in place of a potency, no number is given. The source made the active and inactive calls. Unless noted, calls come from the whole dose curve; as a rule, active = well fitted curve in the direction sought with a large enough effect in the repeat runs; inconclusive = weak or mixed curves; inactive = no such curve, though single readings can be large; an effect the other way counts as inactive or inconclusive.
Tests used:
[1] = qHTS assay to identify small molecule antagonists of the glucocorticoid receptor (GR) signaling pathway - cell viability counter screen (AID 720693); note: nearly all actives have a fitted effect of over 55% in size
[2] = qHTS assay for identifying genotoxic compounds that show differential cytotoxicity against isogenic chicken DT40 cell lines with known DNA damage response pathways - wild type cell line (AID 743012); note: nearly all actives have a fitted effect of over 60% in size
Outline: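 First, wild type DT40 cells were plated at 300 per well and equilibrated about 0.5 h at 37 C/5% CO2. Next, compounds in DMSO were added and exposure lasted 40 h. Finally, CellTiter-Glo was added for 30 min at room temperature and luminescence recorded.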

[3] = qHTS assay for identifying genotoxic compounds that show differential cytotoxicity against isogenic chicken DT40 cell lines with known DNA damage response pathways - Rev3 mutant cell line (AID 743014); note: nearly all actives have a fitted effect of over 55% in size
[4] = qHTS assay for identifying genotoxic compounds that show differential cytotoxicity against isogenic chicken DT40 cell lines with known DNA damage response pathways - Rad54/Ku70 mutant cell line (AID 743015); note: nearly all actives have a fitted effect of over 60% in size
[5] = qHTS assay to identify small molecule antagonists of the androgen receptor (AR) signaling pathway - cell viability counter screen (AID 743033; note: nearly all actives have a fitted effect of over 45% in size)
[6] = qHTS assay to identify small molecule antagonists of the androgen receptor (AR) signaling pathway using the MDA cell line - cell viability counter screen (AID 743041; note: nearly all actives have a fitted effect of over 45% in size)
Outline: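 Cells were plated at 3,000 per well and left 5 h. Compounds in DMSO were then pinned in, followed by R1881. After 16 h at 37C, CellTiter-Fluor fluorescence gave viability.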

[7] = qHTS assay to identify small molecule antagonists of the thyroid receptor (TR) signaling pathway - cell viability counter screen (AID 743064); note: nearly all actives have a fitted effect of over 50% in size
Outline: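 Compounds were tested on GH3.TRE-Luc cells in the presence of T3 at 1 nM final. Following 23.5 h at 37 °C, cell viability was quantified by CellTiter-Fluor.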

[8] = qHTS assay to identify small molecule antagonists of the thyroid receptor (TR) signaling pathway (AID 743065); note: series mostly up to about 70 µM; nearly all actives have a fitted effect of over 55% in size
Outline: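 Antagonism measured as loss of luciferase signal in GH3 cells stably carrying a TRE-luciferase reporter, co-treated with compound and T3 (1 nM final) for 23.5 h at 37 C. Viability was read in the same well by CellTiter-Fluor.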

[9] = system: thyroid hormone receptor (rat, GH3 cells); experiment: qHTS assay to identify small molecule agonists of the thyroid receptor (TR) signaling pathway (AID 743066; calls by dose curve)
[10] = qHTS assay to identify small molecule antagonists of the estrogen receptor alpha (ER-alpha) signaling pathway - cell viability counter screen (AID 743074; calls by dose curve;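 note: HEK293 cells carrying ER-alpha-UAS-bla reporter stimulated with 17beta-estradiol; nearly all actives have a fitted effect of over 45% in size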)
[11] = qHTS assay to identify small molecule antagonists of the estrogen receptor alpha (ER-alpha) signaling pathway using the BG1 cell line - cell viability counter screen (AID 743081);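 note: compound given together with 17beta-estradiol as the ER stimulus; series mostly up to about 70 µM; nearly all actives have a fitted effect of over 45% in size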
Aromatase (Homo sapiens) = Aromatase (Homo sapiens) (UniProt P11511); experiment: qHTS assay to identify aromatase inhibitors (AID 743083); note: series mostly up to about 70 µM; nearly all actives have a fitted effect of over 55% in size
[12] = target: Estrogen receptor (Homo sapiens) (UniProt P03372); experiment: qHTS assay to identify small molecule antagonists of the estrogen receptor alpha (ER-alpha) signaling pathway (AID 743069; active = well fitted curve in the direction sought with a large enough effect in the signal ratio in the repeat runs, not every such curve was filed as active; the % refers to the signal ratio)
Outline: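 ER-alpha-UAS-bla GripTite HEK293 line; 2% charcoal-stripped FBS overnight; plated, 4 hr 37C/5% CO2; cpd in DMSO + 17beta-estradiol, 18 hr 37C; LiveBLAzer B/G FRET substrate 2 hr RT; fluorescence intensity.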

[13] = target: Estrogen receptor (Homo sapiens) (UniProt P03372); experiment: qHTS assay to identify small molecule agonists of the estrogen receptor alpha (ER-alpha) signaling pathway (AID 743075; calls by dose curve;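 note: HEK293 GripTite cells with ER-alpha and UAS-driven beta-lactamase reporter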)
[14] = target: Estrogen receptor (Homo sapiens) (UniProt P03372); experiment: qHTS assay to identify small molecule agonists of the estrogen receptor alpha (ER-alpha) signaling pathway using the BG1 cell line (AID 743079); note: nearly all actives have a fitted effect of over 20% in size; note: potency is the fitted concentration of half-maximal effect
[15] = qHTS assay to identify small molecule antagonists of the estrogen receptor alpha (ER-alpha) signaling pathway using the BG1 cell line (AID 743080; calls by dose curve;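 note: BG1 cells stimulated with 17beta-estradiol alongside compound; series mostly up to about 70 µM; nearly all actives have a fitted effect of over 25% in size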)
Outline: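 Luminescence from a 4×ERE-luciferase reporter in BG1-Luc-4E2 cells served as read-out. Cells, pre-cultured 5 days in stripped-serum phenol-red-free medium, were exposed to compound with 17beta-estradiol co-stimulation for 21.5 h at 37 C.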

Sequence of Aromatase (Homo sapiens) (P11511 whole entry, looked up): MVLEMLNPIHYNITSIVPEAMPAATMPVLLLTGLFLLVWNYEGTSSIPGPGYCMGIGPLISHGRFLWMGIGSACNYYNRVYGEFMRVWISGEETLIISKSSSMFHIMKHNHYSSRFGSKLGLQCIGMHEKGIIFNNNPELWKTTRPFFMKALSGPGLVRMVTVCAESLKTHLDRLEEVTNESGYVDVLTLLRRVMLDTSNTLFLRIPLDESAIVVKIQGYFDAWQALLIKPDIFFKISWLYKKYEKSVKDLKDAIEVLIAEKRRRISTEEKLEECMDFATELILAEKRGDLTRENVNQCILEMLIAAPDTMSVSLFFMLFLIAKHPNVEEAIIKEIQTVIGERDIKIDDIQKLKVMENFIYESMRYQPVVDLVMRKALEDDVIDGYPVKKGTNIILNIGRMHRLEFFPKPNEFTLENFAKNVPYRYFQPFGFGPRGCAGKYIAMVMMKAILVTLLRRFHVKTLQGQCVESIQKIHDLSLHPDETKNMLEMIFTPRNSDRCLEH
Sequence of Estrogen receptor (Homo sapiens) (P03372 whole entry, looked up): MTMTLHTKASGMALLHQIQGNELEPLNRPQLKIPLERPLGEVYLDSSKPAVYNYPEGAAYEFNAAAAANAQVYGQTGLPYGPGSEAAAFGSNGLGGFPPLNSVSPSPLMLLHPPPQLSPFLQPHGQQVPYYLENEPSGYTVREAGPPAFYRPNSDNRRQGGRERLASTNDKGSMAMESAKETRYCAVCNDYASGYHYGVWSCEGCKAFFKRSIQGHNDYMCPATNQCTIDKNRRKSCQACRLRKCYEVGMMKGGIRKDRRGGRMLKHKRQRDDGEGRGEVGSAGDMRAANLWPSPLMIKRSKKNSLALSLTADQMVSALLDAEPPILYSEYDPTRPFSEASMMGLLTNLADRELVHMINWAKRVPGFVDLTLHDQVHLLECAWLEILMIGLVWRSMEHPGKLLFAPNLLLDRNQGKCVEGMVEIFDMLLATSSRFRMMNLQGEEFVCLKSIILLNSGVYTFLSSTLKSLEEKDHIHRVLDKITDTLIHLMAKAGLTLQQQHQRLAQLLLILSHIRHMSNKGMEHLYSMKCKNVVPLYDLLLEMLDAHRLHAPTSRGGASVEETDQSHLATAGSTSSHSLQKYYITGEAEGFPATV

In the case of CC(=O)OCCCc1ccccc1, the Potency [1] is reported as “inactive”, the Potency [2] is reported as “inactive” and the Potency [3] is reported as “inactive”. The Potency [4] was “inactive”, the outcome [5] was “inactive” and the outcome [6] was “inactive”. For the same compound, the Potency [7] was “inactive”, the Potency [8] was “inactive” and the Potency [9] was “inactive”. The Potency [10] was “inactive”, the outcome [11] was “inactive” and the outcome (Aromatase (Homo sapiens)) was “inactive”.

In the case of F[Si-2](F)(F)(F)(F)F, the Potency [1] is reported as “inactive”, the Potency [2] is reported as “inactive” and the Potency [3] is reported as “inactive”. For the same compound, the Potency [4] was “inactive”, the outcome [5] was “inactive” and the outcome [6] was “inactive”. For the same compound, the Potency [8] was “inactive”, the Potency [9] was “inactive” and the Potency [12] was “inactive”. The Potency [10] was “inactive”, the Potency [13] was “inactive” and the Potency [14] was “inactive”. The outcome [15] was “inactive”, the outcome [11] was “inactive” and the outcome (Aromatase (Homo sapiens)) was “inactive”.

For C=COCCOCCOC=C, the Potency [1] was “inactive”, the Potency [2] was “inactive” and the Potency [3] was “inactive”. The Potency [4] was “inactive”, the outcome [5] was “inactive” and the outcome [6] was “inactive”. The Potency [7] was “inactive”, the Potency [8] was “inactive” and the Potency [9] was “inactive”. For the same compound, the Potency [10] was “inactive”, the outcome [11] was “inactive” and the outcome (Aromatase (Homo sapiens)) was “inactive”.

In the case of O=C1NC2NC(=O)NC2N1 (centres undefined), the Potency [1] is reported as “inactive”, the Potency [2] is reported as “inactive” and the Potency [3] is reported as “inactive”. For the same compound, the Potency [4] was “inactive”, the outcome [5] was “inactive” and the outcome [6] was “inactive”. For the same compound, the Potency [7] was “inactive”, the Potency [8] was “inactive” and the Potency [9] was “inactive”. The Potency [10] was “inactive”, the outcome [11] was “inactive” and the outcome (Aromatase (Homo sapiens)) was “inactive”.

For NS(=O)(=O)c1ccccc1OC(F)(F)F, the Potency [1] was “inactive”, the Potency [2] was “inactive” and the Potency [3] was “inactive”. For the same compound, the Potency [4] was “inactive”, the outcome [5] was “inactive” and the outcome [6] was “inactive”. The Potency [7] was “inactive”, the Potency [10] was “inactive” and the outcome [11] was “inactive”. For the same compound, the outcome (Aromatase (Homo sapiens)) was “inactive”.

With Cc1c(C(C)C)c(=O)n(-c2ccccc2)n1C the Potency [1] was “inactive”, the Potency [2] was “inactive” and the Potency [3] was “inactive”. For the same compound, the Potency [4] was “inactive”, the outcome [5] was “inactive” and the outcome [6] was “inactive”. The Potency [8] was “inactive”, the Potency [9] was “inactive” and the Potency [12] was “inactive”. For the same compound, the Potency [10] was “inactive”, the Potency [13] was “inactive” and the Potency [14] was “inactive”. For the same compound, the outcome [15] was “inactive”, the outcome [11] was “inactive” and the outcome (Aromatase (Homo sapiens)) was “inactive”.

In the case of NS(=O)(=O)c1cc2c(cc1Cl)NC(CC1CCCC1)NS2(=O)=O (centres undefined), the Potency [1] is reported as “inactive”, the Potency [2] is reported as “inactive” and the Potency [3] is reported as “inactive”. For the same compound, the Potency [4] was “inactive”, the outcome [5] was “inactive” and the outcome [6] was “inactive”. The Potency [7] was “inactive”, the Potency [8] was “inactive” and the Potency [9] was “inactive”. For the same compound, the Potency [10] was “inactive”, the outcome [11] was “inactive” and the outcome (Aromatase (Homo sapiens)) was “inactive”.

With COc1ccc(N=Nc2cc(C)c(N=Nc3ccc(S(=O)(=O)O)cc3)cc2OC)cc1 the Potency [1] was “inactive”, the Potency [2] was “inactive” and the Potency [3] was “inactive”. The Potency [4] was “inactive”, the outcome [5] was “inactive” and the outcome [6] was “inactive”. For the same compound, the Potency [7] was “inactive”, the Potency [10] was “inactive” and the outcome (Aromatase (Homo sapiens)) was “inactive”.

With CCC1Nc2cc(Cl)c(S(N)(=O)=O)cc2S(=O)(=O)N1 (centres undefined) the Potency [1] was “inactive”, the Potency [2] was “inactive” and the Potency [3] was “inactive”. For the same compound, the Potency [4] was “inactive”, the outcome [5] was “inactive” and the outcome [6] was “inactive”. The Potency [7] was “inactive”, the Potency [8] was “inactive” and the Potency [9] was “inactive”. For the same compound, the Potency [10] was “inactive” and the outcome (Aromatase (Homo sapiens)) was “inactive”.

In the case of CNCc1ccccc1, the Potency [1] is reported as “inactive”, the Potency [2] is reported as “inactive” and the Potency [3] is reported as “inactive”. The Potency [4] was “inactive”, the outcome [5] was “inactive” and the outcome [6] was “inactive”. For the same compound, the Potency [7] was “inactive”, the Potency [8] was “inactive” and the Potency [9] was “inactive”. For the same compound, the Potency [10] was “inactive”, the outcome [11] was “inactive” and the outcome (Aromatase (Homo sapiens)) was “inactive”.

In the case of CCCCCCCC/C=C\CCCCCCCC(=O)OC[C@@H](O)[C@H]1OC[C@H](O)[C@H]1O, the Potency [1] is reported as “inactive”, the Potency [2] is reported as “inactive” and the Potency [3] is reported as “inactive”. For the same compound, the Potency [4] was “inactive”, the outcome [5] was “inactive” and the outcome [6] was “inactive”. The Potency [8] was “inactive”, the Potency [9] was “inactive” and the Potency [12] was “inactive”. For the same compound, the Potency [10] was “inactive”, the Potency [13] was “inactive” and the Potency [14] was “inactive”. The outcome [15] was “inactive”, the outcome [11] was “inactive” and the outcome (Aromatase (Homo sapiens)) was “inactive”.

In the case of Cc1ccccc1N1CCN(CCc2nnc3n2CCCC3)CC1, the Potency [1] is reported as “inactive”, the Potency [2] is reported as “inactive” and the Potency [3] is reported as “inactive”. For the same compound, the Potency [4] was “inactive”, the outcome [5] was “inactive” and the Potency [7] was “inactive”. For the same compound, the Potency [8] was “inactive”, the Potency [9] was “inactive” and the Potency [10] was “inactive”. For the same compound, the outcome [11] was “inactive” and the outcome (Aromatase (Homo sapiens)) was “inactive”.

With CCCCCCCCCCCCOC(C)=O the Potency [1] was “inactive”, the Potency [2] was “inactive” and the Potency [3] was “inactive”. For the same compound, the Potency [4] was “inactive”, the outcome [5] was “inactive” and the outcome [6] was “inactive”. The Potency [8] was “inactive”, the Potency [9] was “inactive” and the Potency [10] was “inactive”. The Potency [13] was “inactive”, the Potency [14] was “inactive” and the outcome [15] was “inactive”. For the same compound, the outcome [11] was “inactive” and the outcome (Aromatase (Homo sapiens)) was “inactive”.

With CCCCOC(=O)C(=O)OCCCC the Potency [1] was “inactive”, the Potency [2] was “inactive” and the Potency [3] was “inactive”. The Potency [4] was “inactive”, the outcome [5] was “inactive” and the outcome [6] was “inactive”. The Potency [8] was “inactive”, the Potency [9] was “inactive” and the outcome [11] was “inactive”. The outcome (Aromatase (Homo sapiens)) was “inactive”.

For CC(=O)/C=C/c1ccco1, the Potency [1] was “inactive”, the Potency [2] was “inactive” and the Potency [3] was “inactive”. The Potency [4] was “inactive”, the outcome [5] was “inactive” and the Potency [7] was “inactive”. The Potency [8] was “inactive”, the Potency [9] was “inactive” and the Potency [12] was “inactive”. The Potency [10] was “inactive”, the Potency [13] was “inactive” and the Potency [14] was “inactive”. For the same compound, the outcome [15] was “inactive”, the outcome [11] was “inactive” and the outcome (Aromatase (Homo sapiens)) was “inactive”.

With CC(C)=CC(C)(C)C the Potency [1] was “inactive”, the Potency [2] was “inactive” and the Potency [3] was “inactive”. For the same compound, the Potency [4] was “inactive”, the outcome [5] was “inactive” and the outcome [6] was “inactive”. The Potency [8] was “inactive”, the Potency [9] was “inactive” and the Potency [10] was “inactive”. The outcome [11] was “inactive”.

In the case of CN=C(NC#N)NCCSCc1csc(N=C(N)N)n1, the Potency [1] is reported as “inactive”, the Potency [2] is reported as “inactive” and the Potency [3] is reported as “inactive”. For the same compound, the Potency [4] was “inactive”, the outcome [5] was “inactive” and the outcome [6] was “inactive”. The Potency [8] was “inactive”, the Potency [9] was “inactive” and the Potency [10] was “inactive”. The Potency [13] was “inactive”, the Potency [14] was “inactive” and the outcome [11] was “inactive”. The outcome (Aromatase (Homo sapiens)) was “inactive”.

With CC(C)(CO)[C@@H](O)C(=O)NCCCO the Potency [1] was “inactive”, the Potency [2] was “inactive” and the Potency [3] was “inactive”. The Potency [4] was “inactive”, the outcome [5] was “inactive” and the outcome [6] was “inactive”. The Potency [12] was “inactive”, the Potency [10] was “inactive” and the Potency [13] was “inactive”. The Potency [14] was “inactive”, the outcome [15] was “inactive” and the outcome [11] was “inactive”. The outcome (Aromatase (Homo sapiens)) was “inactive”.

With NC(=O)NC(=O)Cc1ccccc1 the Potency [1] was “inactive”, the Potency [2] was “inactive” and the Potency [3] was “inactive”. For the same compound, the Potency [4] was “inactive”, the outcome [6] was “inactive” and the Potency [8] was “inactive”. For the same compound, the Potency [9] was “inactive”, the Potency [12] was “inactive” and the Potency [10] was “inactive”. For the same compound, the Potency [13] was “inactive”, the Potency [14] was 33.5 µM (active) and the outcome [15] was “inactive”. The outcome [11] was “inactive” and the outcome (Aromatase (Homo sapiens)) was “inactive”.

For O=C(O)Cc1cccc(-c2cc(CCCCCCc3ccc(O[C@H]4O[C@H](CO)[C@@H](O)[C@H](O)[C@@H]4O)c(-c4cccc(CC(=O)O)c4)c3)ccc2O[C@H]2O[C@H](CO)[C@@H](O)[C@H](O)[C@@H]2O)c1, the Potency [1] was “inactive”, the Potency [2] was “inactive” and the Potency [3] was “inactive”. The Potency [4] was “inactive”, the outcome [6] was “inactive” and the Potency [8] was “inactive”. The Potency [9] was “inactive”, the outcome [11] was “inactive” and the outcome (Aromatase (Homo sapiens)) was “inactive”.

Source: PubChem BioAssay (Tox21)
